# From the supplement of paper PMC7556523
# Unmarked numbers belong to inactive results.
# Legend:
# [1] = tested on: Sporothrix brasiliensis CBS 133006; test: growth inhibition relative to untreated control; higher = more growth inhibition (more antifungal activity), active = 80 or more; extreme values may be limits of the assay; conditions: 1 µM; 48 h
# How it was run: (§1)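 Library compounds at a final 1 μM were incubated with yeast-form cells of the reference isolates (1 x 10^5 CFU/ml) for 48 h at 35°C in 5% CO2. Growth was judged by inverted light microscopy and measured spectrophotometrically in quadruplicate runs. Values give percent growth inhibition relative to untreated cells.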
# [2] = tested on: Sporothrix schenckii ATCC 32286; test: as above; conditions: 1 µM; 48 h
# How it was run: as §1
SMILES,growth inhibition [1],growth inhibition [2]
O=C(NCCc1ccccc1)c1cc(-c2cccnc2)cnc1NCC1CC1,0%,0%
O=C(Cn1ccnc1[N+](=O)[O-])NCc1ccccc1,13.8%,4%
CCN(CC)S(=O)(=O)c1ccc(C(=O)Nc2cc(C)nn2-c2nc(C)c(C)c(=O)[nH]2)cc1,1.25%,0%
CN1CCN(CCCOc2ncc(Nc3ncc(-c4ccc(C(F)(F)F)c(F)c4)nc3C(N)=O)cn2)CC1,12.5%,0%
O=C(CN1CCOCC1)Nc1ccc2ncnc(Nc3ccc(OCc4cccc(F)c4)c(Cl)c3)c2c1,8.25%,15.8%
Cc1c[nH]c(CCNC(=O)c2cc(-c3ccc(Cl)cc3)cs2)n1,4%,0%
O=C(OCc1ccccc1)N1CCC(c2cc(-c3ccncc3)c(-c3ccc(F)cc3)[nH]2)CC1,5.25%,13.2%
CC[C@@H](CO)NCCN[C@@H](CC)CO,6.75%,12.2%
CCc1nc2ccccc2n1CC(O)COc1cc(C)ccc1Cl (stereo not drawn),1.25%,11%
COc1ccc(-c2nc(-c3cccc(NC(=O)Cc4ccc(F)cc4)c3)no2)cc1OC,6.25%,4%
FC(F)(F)c1cc(NCCc2ccccc2)nc(-c2ccccn2)n1,10%,9.75%
CC(C)NCC(=O)Nc1cccc(C(=O)Nc2cccc(C(F)(F)F)c2)c1,11.5%,3.75%
CS(=O)(=O)c1ccccc1C(=O)N(Cc1ccccc1)c1ccccc1,13.2%,24%
O=C(NC1CCN(c2ccnc3ccccc23)C1)c1cccc(C(F)(F)F)c1 (stereo not drawn),0%,1.5%
COc1ccc(OC(C)C(=O)Nc2ccc(Cl)cc2C)cc1 (stereo not drawn),10.5%,11.2%
CC1CC1C(=O)NC1CCN(CC2(c3ccccc3)CCCCC2)CC1 (stereo not drawn),12.8%,20.5%
NS(=O)(=O)c1cccc(-c2ccc3ncc(N4CCOCC4)nc3c2)c1,17%,0%
O=C(Nc1c(O)cccc1-c1nc2c(C(=O)O)cccc2o1)c1cc(-c2ccccc2)on1,38.2%,3.75%
O=C(C1CCN(c2nnnn2-c2ccccc2)CC1)N1CCc2ccccc2C1,2.5%,3%
CCCCCCCCCCCCCCCCOP(=O)([O-])OCC[N+](C)(C)C,24.8%,0%
COc1ccc(N(CCc2cccc(C)n2)C(=O)C2CCCCC2)cc1,5.75%,0%
COc1cc(C2=NCCN2)ccc1-c1cn(-c2cccc(C3=NCCN3)c2)nn1,14%,1.25%
CC1CS(=O)(=O)CCN1/N=C/c1ccc([N+](=O)[O-])o1 (stereo not drawn),6%,7%
CCOc1ccccc1C(=O)Nc1cccc(-c2nc3ncccn3c2C)c1,6.75%,12.2%
O=C(NCCc1ccn(-c2ccccc2)n1)C1CCCCC1,11.5%,6.25%

SMILES,growth inhibition [1],growth inhibition [2]
CCN(CC)CCCCCCNc1cc(OC)cc2c(C)ccnc12,7%,2.25%
c1coc(CNc2nc(N3CCCCC3)nc3ccccc23)c1,4.25%,13.5%
CS(=O)(=O)Cc1nc2ccccc2oc1=O,21.8%,4.75%
Nc1nc2cc(-c3cncc(Oc4ccc(F)cc4)c3)ccc2[nH]1,8.5%,18.5%
CC(=O)NC[C@@H]1CN(c2ccc(N3CCOCC3)c(F)c2)C(=O)O1,1.75%,12.5%
COc1ccccc1OCCCCn1c(C2CC2)nc2ccccc21,7.75%,9.25%
N=C(N)Nc1ccc(-c2ccc(-c3ccc(NC(=N)N)cc3Cl)o2)c(Cl)c1,19.8%,0%
COc1ccc(OC)c(NCc2ccc3nc(N)nc(N)c3c2Cl)c1,93.8% (active),89.2% (active)
COc1ccc(-c2cnc3cnc(-c4cccc(OC(C)C)c4)cn23)cc1,10.2%,12%
CN(C)CCNC(=O)N1CCCN(c2ncnc3cc(-c4ccccc4)sc23)CC1,10.5%,13.2%
COc1ccc(-c2cc(NC(=O)c3ccc(F)cc3Cl)ccc2OC)cc1,0%,6.75%
CCNC(=O)C(C)Nc1nc(-c2cccnc2)nc2sc(C)c(C)c12 (stereo not drawn),2.25%,16%
COc1ccc(C(=N)N)cc1-c1cn(-c2ccc(C(=N)N)cc2)nn1,51.8%,0%
CCOc1ccccc1NC(C)C(=O)Nc1cc(C(F)(F)F)ccc1N1CCOCC1 (stereo not drawn),27.8%,0%
c1ccc(Oc2ccc(-c3cc(C4CCOCC4)[nH]n3)cc2)cc1,3%,2.75%
COc1ccc(-c2onc(C(F)(F)F)c2-c2ccc(Cl)cc2)c(O)c1,11.8%,6%
CC(C(=O)Nc1ccc2oc(-c3ccncc3)nc2c1)c1ccccc1 (stereo not drawn),15.2%,0.5%
CN1CCC(NCc2cccc(-c3ccc(S(=O)(=O)NCc4ccccc4)cc3)c2)CC1,8%,13.5%
CC(C)/N=c1\cc2n(-c3ccc(Cl)cc3)c3ccccc3nc-2cc1Nc1ccc(Cl)cc1,7.25%,12.2%
O=C(c1cc2ccccc2o1)N1CCN(Cc2ccc3c(c2)OCO3)CC1,12.8%,7.25%
CCCCc1ccc(C(=O)Nc2nccc3ccccc23)nc1,23.5%,1%
CC(C)C(NC(=O)Cc1cccc2ccccc12)C(=O)Nc1cccc(C#N)c1 (stereo not drawn),4%,9.25%
COc1cccc(OC)c1C(=O)Nc1ccc(Cl)c(-c2nc3ccccc3s2)c1,7.75%,0.75%
CC(=O)Oc1ccccc1C(=O)Nc1ncc([N+](=O)[O-])s1,3.5%,14%
CNC1C(OC2C(OC3C(O)C(O)C(N=C(N)N)C(O)C3N=C(N)N)OC(C)C2(O)C=O)OC(CO)C(O)C1O (stereo not drawn),6%,0%

SMILES,growth inhibition [1],growth inhibition [2]
Oc1c(I)cc(I)c2cccnc12,99.5% (active),94.5% (active)
Cc1cc(OCC(=O)Nc2ccc(C(C)C)cc2)n(C)c(=O)c1C#N,3.5%,8%
Cc1ncc(-c2ccnc(Nc3ccc(S(C)(=O)=O)cc3)n2)n1C(C)C,37%,2.5%
COC(=O)c1c(NC(=O)c2c(F)c(F)c(F)c(F)c2F)sc2c1CCCCC2,13.8%,0.75%
Cc1ccc(NC(=O)c2nc[nH]c2C(=O)Nc2nc3ccccc3[nH]2)c(C)c1,17.8%,1.25%
c1csc(-c2cnc3sc(NCC4CCOCC4)nn23)c1,19.8%,8.75%
c1ccc(-c2cc(N3CCCCC3)c3ccccc3n2)nc1,35.2%,14.8%
Nc1ncnc2c1ncn2[C@@H]1O[C@H](COS(=O)(=O)NC(=O)c2ccccc2O)[C@@H](O)[C@H]1O,5.25%,9%
C[C@H]1COc2c(N3CCN(C)CC3)c(F)cc3c(=O)c(C(=O)O)cn1c23,0%,0%
O=C1COCc2ccc(Br)cc2N1Cc1ccc(C(F)(F)F)cc1,0%,2.75%
CCC(Sc1nc2ccccc2o1)C(=O)Nc1nccs1 (stereo not drawn),5.75%,15.5%
Brc1c(-c2ccc3c(c2)OCO3)nc2ncccn12,19.5%,27.8%
N=C(N)Nc1ccc(-c2ccc(-c3ccc(N=C(N)N)c(Cl)c3)o2)cc1Cl,1.75%,0%
CC(C)c1ncc(-c2ccncc2)c([C@H]2CC[C@H](CNC(=O)c3cccnc3)CC2)n1,4.5%,8.25%
Clc1cccc(C(c2ccc(CN3CCNCC3)cc2)n2ccnc2)c1 (stereo not drawn),3%,7%
CCN(CC)C(=O)N1CCN(C)CC1,4%,1%
COC(=O)Nc1nc2cc(C(=O)c3ccccc3)ccc2[nH]1,3.75%,16%
CC(C)(CN)c1nc(-c2ccc(Cl)c(O)c2)c(-c2ccnc(N)n2)[nH]1,7%,21.8%
CCCc1ccc(S(=O)(=O)Nc2ccc(CN3CCN(CC4CC4)CC3)cc2)cc1,25.5%,2.25%
N#Cc1nc(-c2ccccc2)oc1S(=O)(=O)c1ccc(Cl)cc1,48.8%,6.25%
CC1COC2(CCN(c3nc(=O)c4cc(C(F)(F)F)cc([N+](=O)[O-])c4s3)CC2)O1 (stereo not drawn),15%,1.5%
CC(C)(C)CN1C(=O)C(c2ccccc2)(c2ccccc2)N=C1N,17.8%,4.25%
Cc1ccc2nc(Cl)c(CNCc3cccs3)cc2c1,0%,2.25%
O=C(NCCN1CCCC1)c1cc(NCCCCN2CCC(F)(F)CC2)nc2ccc(Cl)cc12,2.75%,8.5%
